Measured values taken from PubChem BioAssay AID817 (Emory University Molecular Libraries Screening Center, 2007).
Out of some 140,000 compounds screened, about 300 (0.21%) were called active.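 How the source made its calls: active means z-score above 3 at both the 24 hr and the 30 hr optical density reads; inactive means the rest, inconclusive results apart.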 Only a selection was taken, and actives are over-represented in it overall.

Assay: growth rescue of sdo1-depleted yeast, primary screen, S. cerevisiae, bone marrow failure model (AID 817);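 further: z-score against mean and SD of all compound wells on the same plate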
Conditions: S. cerevisiae sdo1-depleted JHY4D growth rescue, at 10 µM, stronger effect = higher value, pdr5 snq2 efflux-pump mutant strain
[1] = OD600, measured here: growth rescue at 24 h

Compound | z-score (OD600 30 h) | z-score [1]
C=CCOc1c(Br)cc(/C=N\n2nnnc2N)cc1OC | 0.16 (inactive) | 0.27
CC(C)CCNC(=O)c1cccnc1Sc1ccccc1 | 0.7 (inactive) | 0.32
COc1ccc(C(=O)NNS(=O)(=O)c2ccc(C)cc2)cc1 | -0.36 (inactive) | -1.37
CC(=O)N1CCN(CC(=O)Nc2ccc(SC(F)F)cc2)CC1 | 1.61 (inactive) | 1.79
COC(=O)c1sccc1NC(=O)COc1ccc(Cl)cc1 | -0.81 (inactive) | 0.03
CC(=O)NS(=O)(=O)c1ccc(NC(=O)C2C3C=CC(C3)C2C(=O)O)cc1 (stereo not given) | -0.71 (inactive) | -0.47
O=C(Nc1ccccc1Cl)c1ccccc1S(=O)(=O)c1ccccc1[N+](=O)[O-] | 0.14 (inactive) | 0.15
Cc1cc(-c2csc(N)n2)c(C)n1-c1ccccc1 | 0.37 (inactive) | 0.28
COc1cc(OC)nc(NC(=O)CCl)n1 | -0.13 (inactive) | -1.15
CC(C)=C(NC(=O)c1ccccc1)C(=O)N/N=C(\C)c1ccccc1O | 1.49 (inactive) | 2.26
O=C(/C=C/c1ccc(F)cc1)Nc1cccc(S(=O)(=O)Nc2cccc(C(F)(F)F)c2)c1 | -0.39 (inactive) | -0.2
NS(=O)(=O)c1cc(C(=O)NCCOc2ccccc2)c(Cl)cc1Cl | -0.22 (inactive) | -0.02
O=C(COC(=O)c1cc(=O)[nH]c2ccccc12)Nc1nc(-c2cccc(Br)c2)cs1 | -0.47 (inactive) | -0.07
CCn1c(/C=N/NC(=O)c2ccc(OC)cc2)nc2ccccc21 | -1.61 (inactive) | -0.95
CC(C)CC(CO)N1CCN(C(=O)c2ccc(Cl)cc2Cl)CCC1=O (stereo not given) | 0.36 (inactive) | -0.56
C#CCOCCOCCOCCNc1nc(N2CCN(C(=O)[C@H](C(C)C)n3cc(CCO)nn3)CC2)nc(N2CCN(C(=O)[C@H]([C@@H](C)CC)n3cc(CCCN=C(N)N)nn3)CC2)n1 | 1.22 (inactive) | 1.32
O=c1c2sccc2nc(SCc2cc(=O)n3ccccc3n2)n1-c1ccc(Br)cc1 | -0.28 (inactive) | 0.04
O=C(N/N=C\c1ccc(Br)cc1)c1ccc(Cn2cccn2)o1 | 0.87 (inactive) | -0.05
O=[N+]([O-])c1cccc(S(=O)(=O)N2CCCCCC2)c1 | 0.38 (inactive) | -0.08
O=C(Cc1cccc2ccccc12)NCCC1=CCCCC1 | -0.77 (inactive) | -0.75
Cc1ccc(C)c(OCC(=O)N2CCN(C(=O)c3ccco3)CC2)c1 | 2.17 (inactive) | 2
COc1ccc(/C(C)=N/Nc2cc(C(F)(F)F)ccc2Cl)c(OC)c1 | -0.18 (inactive) | -0.33
O=C(CCN1C(=O)c2ccccc2C1=O)C1=NN[C@@H]2C(=O)N(c3ccc(F)cc3)C(=O)[C@H]12 | 0.12 (inactive) | -0.42
O=c1[nH]c2ccccc2s1 | 0.98 (inactive) | 1.68
O=C(Nn1c(-c2ccc(Cl)cc2)nc2ccccc2c1=O)c1cccnc1Cl | 0.6 (inactive) | 0.56

Compound | z-score (OD600 30 h) | z-score [1]
Cc1ccc(S(=O)(=O)N2CCC(C(=O)N[C@@H](C)C(=O)NCc3ccco3)CC2)cc1 | 1.22 (inactive) | 0.16
Cc1nc(CC(=O)NNS(=O)(=O)c2ccc(F)c(Cl)c2)cs1 | -0.8 (inactive) | -1.4
Cn1cccc1/C=C1\SC(=S)N(NC(=O)c2ccc(Cl)cc2)C1=O | -1.05 (inactive) | -0.65
CCOc1cccc2c1OC1(CCCCC1)N1N=C(c3cccnc3)CC21 (stereo not given) | 13.5 (active) | 3.28
COc1ccc(NC(=O)CC2C(=O)OCC3CCCCN32)cc1Cl (stereo not given) | 0.14 (inactive) | -0.04
Cc1cccc(C(=O)c2cccc(C)c2)c1 | -0.29 (inactive) | -0.6
COc1cc(OC)c(C(=O)OC(C)C(=O)Nc2cc(C(F)(F)F)ccc2Cl)cc1OC (stereo not given) | -0.55 (inactive) | -0.89
CC1CCCC(NC(=O)COC(=O)[C@@H]2CC(O)CN2S(=O)(=O)c2ccc3c(c2)OCCO3)C1C (stereo not given in full) | 1.03 (inactive) | 1.42
O=C(CN1CCN(S(=O)(=O)c2ccc(Br)cc2)CC1)Nc1ccccc1C(=O)c1ccccc1 | -0.96 (inactive) | -0.1
COC(=O)c1ccc(NC(=O)CSc2nncc3ccc(OC)c(OC)c23)cc1 | -1.41 (inactive) | -0.89
COc1ccc(NC(=S)NC2CCS(=O)(=O)C2)cc1 (stereo not given) | -0.13 (inactive) | -0.11
COC(=O)Cc1ccc(OCC(=O)Nc2ccc(OC(F)(F)F)cc2)cc1 | 0.38 (inactive) | 0.19
CCC1CCCCN1C(=S)Nc1ccc(C(C)=O)cc1 (stereo not given) | -0.29 (inactive) | -0.44
CC[C@H]1OC(=O)[C@H](C)[C@@H](O[C@H]2C[C@@](C)(OC)[C@@H](O)[C@H](C)O2)[C@H](C)[C@@H](O[C@@H]2O[C@H](C)C[C@H](N(C)C)[C@H]2O)[C@](C)(O)C[C@@H](C)[C@@H]2N[C@@H](COCCOC)O[C@H]([C@H]2C)[C@]1(C)O | 2.24 (inactive) | 2.51
O=S(=O)(NCC1CCCO1)c1cnc(Cl)c(Cl)c1 (stereo not given) | 1.1 (inactive) | 0.93
CC(C)CNC(=O)CC(NCC(C)C)C(=O)O (stereo not given) | 0.7 (inactive) | 0.56
CCCCNC(=O)CSc1nc2ccc(NC(=O)CSc3nnc(N)s3)cc2s1 | 0.08 (inactive) | -0.52
Cc1sc2nc(CC(N)=O)[nH]c(=O)c2c1-c1ccccc1 | 0.91 (inactive) | 0.6
COc1ccccc1-n1c(C)nc2cc(C(=O)NCc3ccc4c(c3)OCO4)ccc21 | -0.72 (inactive) | -1.61
C/C(=N\NC(=O)c1ccc(NS(=O)(=O)c2cccs2)cc1)c1ccc2ccccc2c1 | 0.3 (inactive) | 0.75
CCCNC(=O)NC(=O)COC(=O)CC(NC(N)=O)c1ccc(Cl)cc1 (stereo not given) | 1.01 (inactive) | 0.32
Cc1cccc2cc(CN(Cc3cccs3)C(=S)NCc3ccco3)c(=O)[nH]c12 | -0.84 (inactive) | -0.86
CCOC(=O)C1CCN(C(=O)c2ccccc2N(C)S(=O)(=O)c2ccccc2)CC1 | 0.01 (inactive) | -0.21
CCN(CC)c1ccc(C(=O)N/N=C(\C)c2cccc(OC)c2)cc1 | 0.86 (inactive) | 0.18
CN(C)C(CNC(=O)c1ccc(S(=O)(=O)NCc2ccco2)cc1)c1ccccc1 (stereo not given) | 0.96 (inactive) | 0.68
